# Experimental data published in the supplement of paper PMC6555819.
# Key:
# Assay in all cases: PBM binding z-score (relative to random genomic background probes); higher = stronger binding; sequences stand for … in GC…GCGATTGACAGCGTAGAATGAAGG
# [1] = tested on: FXR:RXRa (NR concentration 270 nM, RXRa partner concentration 90 nM)
# Method in brief: (§1)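 Binding buffer was PBS pH 7.4 with 2% milk, 0.02% Triton X-100, 1 mM DTT, 0.2 mg/mL BSA and 0.4 mg/ml salmon testes DNA. In it, ligand-free nuclear receptor dimers were incubated 1 h on custom Agilent 4×180K protein-binding microarrays carrying double-stranded probes. Antibodies against each partner (one per run) detected binding, and z-scores were calculated against random background probes after regression normalization of scanned fluorescence.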
# [2] = tested on: LXRa:RXRa (NR concentration 270 nM, RXRa partner concentration 90 nM)
# Method in brief: as §1
# [3] = tested on: LXRa homodimer (NR concentration 270 nM)
# Method in brief: as §1
# [4] = tested on: LXRb:RXRa (NR concentration 270 nM, RXRa partner concentration 90 nM)
# Method in brief: as §1
# [5] = tested on: LXRb homodimer (NR concentration 270 nM)
# Method in brief: as §1
# [6] = tested on: PPARa:RXRa (NR concentration 270 nM, RXRa partner concentration 90 nM)
# Method in brief: as §1
# [7] = tested on: PPARg:RXRa (NR concentration 180 nM, RXRa partner concentration 90 nM)
# Method in brief: as §1
# [8] = tested on: PPARg:RXRa 270nM:90nM, anti-RXR (NR concentration 270 nM, RXRa partner concentration 90 nM)
# Method in brief: as §1
# [9] = tested on: PPARg:RXRa 30nM:10nM, anti-RXR (NR concentration 30 nM, RXRa partner concentration 10 nM)
# Method in brief: as §1
# [10] = tested on: PPARg:RXRa 90nM:30nM, anti-RXR (NR concentration 90 nM, RXRa partner concentration 30 nM)
# Method in brief: as §1
# [11] = tested on: PPARg:RXRa DBDmut IVT, anti-RXR (DBD mutation: RXRa K156A/R161A, NR concentration 270 nM, RXRa partner concentration 90 nM)
# Method in brief: as §1
# [12] = tested on: PPARg:RXRa IVT, anti-PPARg (NR concentration 270 nM, RXRa partner concentration 90 nM)
# Method in brief: as §1
# [13] = tested on: PPARg DBDmut:RXRa IVT, anti-PPARg (DBD mutation: PPARg1 K132A/R137A, NR concentration 270 nM, RXRa partner concentration 90 nM)
# Method in brief: as §1
# [14] = tested on: PPARg DBDmut IVT, anti-PPARg (DBD mutation: PPARg1 K132A/R137A, NR concentration 270 nM)
# Method in brief: as §1
# [15] = tested on: PPARg homodimer (NR concentration 180 nM)
# Method in brief: as §1
# [16] = tested on: PXR:RXRa (NR concentration 270 nM, RXRa partner concentration 90 nM)
# Method in brief: as §1
# [17] = tested on: PXR homodimer (NR concentration 270 nM)
# Method in brief: as §1
# [18] = tested on: RARa:RXR (NR concentration 270 nM, RXRa partner concentration 90 nM)
# Method in brief: as §1
# [19] = tested on: RARa homodimer (NR concentration 270 nM)
# Method in brief: as §1
# [20] = tested on: RARb:RXRa (NR concentration 270 nM, RXRa partner concentration 90 nM)
# Method in brief: as §1
Sequence,PBM binding z-score [1],PBM binding z-score [2],PBM binding z-score [3],PBM binding z-score [4],PBM binding z-score [5],PBM binding z-score [6],PBM binding z-score [7],PBM binding z-score [8],PBM binding z-score [9],PBM binding z-score [10],PBM binding z-score [11],PBM binding z-score [12],PBM binding z-score [13],PBM binding z-score [14],PBM binding z-score [15],PBM binding z-score [16],PBM binding z-score [17],PBM binding z-score [18],PBM binding z-score [19],PBM binding z-score [20]
AGAATGAGGTTATTAAGATCAGGGTATTGCGGTC,1.3,1.29,0.345,1.09,0.122,2.46,1.41,1.62,0.322,0.93,3.41,2.66,0.601,0.558,1.18,1.21,1.07,1.28,0.859,1.32
GCTTGTAGATCAAGGGTAAGAAAGACTAAGCTAA,-0.663,-0.469,-0.732,-0.394,-0.8,1.24,2.55,4.2,1.91,4.14,1.15,1.03,-0.364,-0.778,0.0991,-0.426,-0.45,-0.346,-0.786,-0.0761
TCGAGTAGGTTAGGGGCTTTCAGAATGGCGTCGA,-0.147,0.172,-0.23,0.6,-0.232,0.524,0.208,1.76,0.813,1.15,2.03,1.11,-0.958,-0.419,0.523,-0.179,-0.00687,-0.485,0.102,0.395
CGAAGGAGGGCATGAGTTGATAGCAAATGCCGAT,-0.0276,-0.0888,-0.504,-0.073,-0.785,0.988,1.13,1.1,0.326,0.97,2.57,2.1,0.0677,-0.445,0.352,0.02,-0.165,0.152,-0.898,1.53
ATCGAGAGGTCGAGGTGAGTATAGAGAAAGGGAA,2.84,2.37,-0.153,1.78,-0.102,3.68,2.19,2.16,0.414,1.15,-0.102,1.75,0.955,0.168,0.817,1.9,-0.0163,2.63,-0.363,3.14
TGAATGAGGTTTTAAGATCAGGGAACGTTGCAAA,-0.288,-0.516,-0.631,-0.358,-0.602,0.0128,-0.186,0.12,0.000594,0.043,-0.427,-0.0166,-0.325,-0.224,0.0827,-0.0619,-0.319,0.152,0.043,-0.198
ATCTCTAGGTAACGAGTTCAGTGAAAGAGAGGAC,0.481,0.764,0.708,0.738,0.449,2.04,1.69,1.73,0.509,1.26,4.09,3.44,0.909,0.668,0.806,2.31,2.89,0.857,0.668,1.35
TCGAGTAGGCTAGGGGCATTCAGAATGGCGTCGA,-0.172,-0.557,-0.903,-0.262,-1.16,0.162,-0.111,0.716,0.676,0.504,0.831,-0.362,-1.38,-1.61,-0.968,-0.194,-0.983,-0.131,-1,0.171
GATACAGGGTCAGCTAGAGGACAGAGTATGGAAA,4.89,3.3,-0.154,2.61,-0.241,4.58,3.93,3.23,1.06,2.12,1.12,2.33,0.573,0.147,2.5,3.17,0.27,4.99,0.599,4.34
CCTACTGGGCCATCAGGTCATTGACATCAACGTT,2.17,1.67,1.29,2.01,-0.379,2.7,3.12,3.54,1.46,2.55,4.78,5.02,0.0284,0.33,1.3,1.67,0.415,2.15,0.278,2.09
AGTCGAAGTTCAGGACGAGGTAACGTAAAGCACG,1.05,1.05,-0.0607,0.485,-0.831,1.49,1.27,1.11,0.224,0.868,-0.408,0.263,-0.282,-0.353,0.469,1.19,0.0866,1.42,0.0687,2.41
TCTATTAGTTGAAGGCCAACCGACGAGTCCGTTT,0.871,1.16,0.259,0.921,0.342,1.28,0.257,2.32,4.11,2.96,2.37,0.522,0.431,0.553,1.36,0.903,1.4,0.79,1.21,1.02
AGTCAAAGTTCATCTAGGTAACTTAAGATATGCT,6.76,6.19,5.17,3.8,1.81,4.6,6.6,6.26,2.93,5.64,1.01,3.43,1.87,1.38,4.01,5.28,7.67,3.91,1.85,4.6
CAAACTAGGCCACCGGAAGGTCAAAGTCCGCATG,2.96,3.08,3.39,3.15,0.364,4.46,5.26,5.14,1.86,4.33,7.33,6.74,1.26,1.26,3.52,3.81,1.26,4.32,1.24,3.54
CGTCCAAGTTCAGAGAGGTCAGTGAATGCCGAGT,3.32,3.64,3.27,3.1,0.431,3.19,0.531,1.5,-0.176,0.671,0.453,0.71,-0.268,-0.219,4.09,6.4,13,3.9,1.51,4.09
